Compound activity (PubChem BioAssay)
DRD3 antagonist: antagonists of human D3 dopamine receptor. hit rate 2.5% among 360,000. D3R cells, DiscoveRx beta-arrestin luminescence, antagonist mode; hits give low values. max response, negative = inhibition, %. P35462; in the data active = max response below about -50%; inconclusive = no clear call, values can overlap the other calls
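Cells expressing the human receptor were seeded at 1500 cells/well, incubated overnight at 37 degrees C in 5% CO2, then exposed to library compounds with dopamine controls for 90 minutes at 37 degrees C before luminescent detection.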
D3 ag: activates the human D3 dopamine receptor; hit rate 0.58% among 410,000; D3R DiscoveRx beta-arrestin cells, luminescence, 90 min; AID 652048; max activation, %; P35462; in the data active = max activation above about 30%
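Cells at 1500/well, incubated overnight, then treated with pinned compounds (dopamine as control) for 90 min at 37 degrees C. DiscoveRx reagent added for 30 - 60 minutes at room temperature; luminescence read.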
Giardia kill: Giardia lamblia killing. activity change, % at 7.66 µM, hits read low. Giardia lamblia trophozoite viability. hit rate 0.15% among 340,000. AID 540267; in the data active = activity change below about -80%; inconclusive = between about -30% and that limit;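 also: parasites exposed to compound for two days anaerobically before the ATP read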
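Viability, read as ATP luminescence: trophozoites at 100 cells/well, compound added, 48 hrs anaerobic at 37 deg C, then 15-30 min room-temperature development before reading.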
B2AR arrestin: recruits beta-arrestin to the human beta2-adrenergic receptor | hit rate 0.02% among 330,000 | beta-arrestin recruitment to beta2AR, cell-based reporter | Potency, µM (top dose mostly 46.1 µM), hits mostly activators | AID 492947 | P07550; active = well fitted activation curve with a large enough effect; inconclusive = small, poorly fitted or top-dose-only effect; also: nearly all actives have a fitted effect of over 65% in size
Target sequence (P07550 whole entry, looked up): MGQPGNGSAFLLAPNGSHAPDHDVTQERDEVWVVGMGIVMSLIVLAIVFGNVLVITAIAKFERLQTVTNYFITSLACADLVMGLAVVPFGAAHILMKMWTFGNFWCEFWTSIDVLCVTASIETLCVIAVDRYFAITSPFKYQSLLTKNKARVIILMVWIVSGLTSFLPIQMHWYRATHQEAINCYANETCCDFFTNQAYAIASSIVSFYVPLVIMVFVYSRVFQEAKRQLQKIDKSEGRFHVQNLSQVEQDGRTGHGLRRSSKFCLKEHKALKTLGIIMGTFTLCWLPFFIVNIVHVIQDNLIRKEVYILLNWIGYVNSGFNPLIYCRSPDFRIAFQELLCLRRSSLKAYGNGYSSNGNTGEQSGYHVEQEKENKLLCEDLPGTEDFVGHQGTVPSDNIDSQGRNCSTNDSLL
Of the large screens only hits and unclear results are named; the others gave an inactive call; ! = not confirmed by another sample. Compounds with a hit are over-represented: about 2.8% of the library has one in this group of screens.

Cc1ccc(C(=S)N2CCN(Cc3ccccc3)CC2)cc1	DRD3 antagonist -71
CCOC(=O)c1sc2nc(C)nc(NCc3ccccc3OC)c2c1C	D3 ag 33
OCC1(Cc2ccc(F)cc2)CCCN(Cc2ccc(F)cc2Cl)C1 (stereo unspecified)	DRD3 antagonist -61
CCN1CCN(C(=O)c2ccc3c(c2)N(Cc2ccccc2F)C(=O)c2ccccc2S3(=O)=O)CC1	DRD3 antagonist -61
COc1cc(C2CC(=O)Oc3c(C(CCN4CCN(c5ccccc5)CC4)c4ccc(N(C)C)cc4)c(OC)cc(OC)c32)cc(OC)c1OC (stereo unspecified)	DRD3 antagonist -103
O=C(NC(Cc1ccccc1)c1nc2ccccc2[nH]1)c1ccc(Cl)c([N+](=O)[O-])c1 (stereo unspecified)	DRD3 antagonist -62.7
O=c1[nH]c(=O)n(C2C[C@H](O)[C@@H](CO)O2)cc1C(F)(F)F (stereo partly specified)	none
COc1ccc(C2C(C(=O)Nc3ccccc3)=C(C)Nc3nc(-c4ccccc4)nn32)cc1OC (stereo unspecified)	none (no result: DRD3 antagonist, Giardia kill, B2AR arrestin)
COc1ccc(OC)c(/C=N/NC(=O)c2cc(-c3ccc(C)o3)nc3ccccc23)c1	D3 ag 37
Cc1ccc(C2=NC(c3ccc(F)cc3)=Nc3ccc(C)cc3N2)cc1	none (no result: DRD3 antagonist, Giardia kill, B2AR arrestin)
O=C(/C=C/c1cccc([N+](=O)[O-])c1)NC(=S)Nc1ccc(CN2CCOCC2)cc1	DRD3 antagonist -58
O=C1C(Nc2ccccc2)=C/C(=N/S(=O)(=O)c2cccs2)c2ccccc21	DRD3 antagonist -85
S=C(NCCCc1cnc[nH]1)NCCCN(Cc1ccc(Cl)cc1)c1ccc(Br)cc1	none (no result: DRD3 antagonist, D3 ag, B2AR arrestin)
COc1ccccc1-c1nc(C#N)c(N2CCc3ccccc3C2)o1	none
CCCCC1=CC2=CC(=O)C(C)(OC(=O)CC)C(=O)C2=CN1c1cccc(C#N)c1 (stereo unspecified)	D3 ag 32, Giardia kill inconclusive (no result: B2AR arrestin)
COc1ccc(Nc2nc(OC)nc(OC)n2)cc1	none
O=C(CCC(=O)Nc1cc(C(F)(F)F)ccc1Cl)N/N=C\c1cc([N+](=O)[O-])ccc1O	DRD3 antagonist -70
Cc1noc(C)c1COc1ccc(C(=O)Nc2ccccn2)cc1	Giardia kill inconclusive
COc1ccccc1N1CCN(Cc2ccc(OC)c(OC)c2OC)CC1	DRD3 antagonist -51
CCNc1nc(C#N)nc(N2CCOCC2)n1	none (no result: DRD3 antagonist, D3 ag, B2AR arrestin)
Cc1ccc(S(=O)(=O)N2CCN(CC3CC4C=CC3C4)CC2)cc1 (stereo unspecified)	none
CCCN1CCN(c2nnc(-n3cccc3C(=O)Nc3cc(Cl)ccc3C)s2)CC1	none (no result: DRD3 antagonist, Giardia kill, B2AR arrestin)
C=CS(=O)(=O)c1sc(Cl)c(N2CCOCC2)c1[N+](=O)[O-]	DRD3 antagonist -72
CCCS(=O)(=O)c1nc(S(=O)(=O)c2ccc(C)cc2)c(N2CCN(C)CC2)s1	DRD3 antagonist -61
Cc1ccccc1-c1nc(S(=O)(=O)c2ccccc2)c(NCCCN2CCOCC2)o1	DRD3 antagonist -65
COc1ccc(C(=O)CCC(=O)N2CCN(c3cccc(Cl)c3)CC2)cc1	none
Cc1ccc(NC(=O)CN2C(=O)CCc3cc(S(=O)(=O)N4CCOCC4)ccc32)c(C)c1	none (no result: DRD3 antagonist, Giardia kill, B2AR arrestin)
Cc1ccc(-n2ncc3c(NCCc4ccccc4)ncnc32)cc1Cl	D3 ag 37 (no result: DRD3 antagonist, Giardia kill, B2AR arrestin)
Nc1nonc1/C(=N/O)N1CCN(CCO)CC1	DRD3 antagonist -64
COc1ccc(CNC(=O)c2ccc(CS(=O)Cc3ccccc3Cl)o2)cc1 (stereo unspecified)	none (no result: DRD3 antagonist, Giardia kill, B2AR arrestin)
O=C(c1cc(C2CC2)nc2ccccc12)N1N=C(C(F)F)CC1(O)C(F)F (stereo unspecified)	none
CCOC(=O)Nc1ccc(S(=O)(=O)N2CCC(c3nc4ccccc4[nH]3)CC2)cc1	none (no result: Giardia kill, B2AR arrestin)
CCOc1ccccc1CNC(=O)CCCN1C(=O)c2cccnc2Oc2ccc(Cl)cc21	none (no result: DRD3 antagonist, Giardia kill, B2AR arrestin)
Cc1ccc(NC2=C/C(=N/S(=O)(=O)c3cccs3)c3ccccc3C2=O)cc1	DRD3 antagonist -72
CC(=O)c1ccc(N2CCN(C(=O)c3cc(-c4ccncc4)nc4ccc(Cl)cc34)CC2)cc1	D3 ag 34
COc1ccc(OC)c(-c2noc(N3CCN(c4ccc(Cl)cc4)CC3)n2)c1	none (no result: DRD3 antagonist, Giardia kill, B2AR arrestin)
O=C(CN1CCN(c2ccccc2F)CC1)Nc1ccccc1F	DRD3 antagonist -58
O=[N+]([O-])c1ccc(O)c(/C=N\N=C2c3ccccc3-c3ccccc32)c1	DRD3 antagonist -78
CCN(c1ccc(OC)cc1)S(=O)(=O)c1nnc(NC(=O)c2ccco2)s1	none
Cc1ccc2cc3c(N)nn(C(=O)c4cccc(F)c4)c3nc2c1	none (no result: DRD3 antagonist, Giardia kill, B2AR arrestin)
COc1cc(C(=O)NCC(c2ccccc2)N(C)C)ccc1OCc1c(C)noc1C (stereo unspecified)	DRD3 antagonist -100
COc1cc(S(=O)(=O)N2CCN(Cc3ccc4c(c3)OCO4)CC2)c(C)cc1C	none
COc1ccccc1NC(=O)C(=O)Nc1ccccn1	DRD3 antagonist -84
CNC(=O)c1nc(C)c(C2(C)CC(c3ccccc3)=NO2)s1 (stereo unspecified)	none
O=S1(=O)C2CC3OC2(CC3c2ccc(F)cc2)CN1Cc1ccc(Cl)cc1 (stereo unspecified)	none (no result: DRD3 antagonist, D3 ag, B2AR arrestin)
Cn1c(-c2ccc(F)cc2)cnc1NCc1cccc(F)c1	DRD3 antagonist inconclusive
CCc1ccc(NC(=O)NCCN2CCc3ccccc3C2)cc1	DRD3 antagonist -69
Cc1oc(-c2ccccc2Cl)nc1Cn1c(SCc2cccc(F)c2)nc2cccnc21	D3 ag 44 (no result: DRD3 antagonist, Giardia kill, B2AR arrestin)
CCc1sc(-c2cc3cccc(OC)c3oc2=O)nc1-c1cc(C)ccc1C	none (no result: DRD3 antagonist, D3 ag, B2AR arrestin)
C=CCn1c(=S)[nH]c2cc(C(=O)Nc3ccc(F)cc3)ccc2c1=O	D3 ag 47
O=C(c1cc(Br)ccc1O)N(Cc1ccco1)Cc1cccs1	none (no result: DRD3 antagonist, D3 ag, B2AR arrestin)
O=C1C(Cc2ccccc2)Nc2ncnc(N3CCN(c4ccccc4)CC3)c2N1Cc1ccccc1 (stereo unspecified)	none
CC1CC2=C(C(=O)O1)C(c1ccc(Cl)cc1)Nc1ccccc1N2 (stereo unspecified)	DRD3 antagonist -52
OC(COCC1COc2ccccc2O1)CN1CCN(c2ccccn2)CC1 (stereo unspecified)	D3 ag 75!
COc1ccc(C2CC(=O)N(CC(=O)Nc3ccc(C(F)(F)F)cc3)c3ccccc3S2)cc1 (stereo unspecified)	none (no result: DRD3 antagonist, Giardia kill, B2AR arrestin)
CC(C)n1cc(/C=N/NC(=O)COc2cccc3cccnc23)c2ccccc21	D3 ag 34
OCCC1CN(Cc2cc3c(cc2Cl)OCO3)CCN1C1CCCCC1 (stereo unspecified)	none
CCCS(=O)(=O)N1CCN(CC2CC3C=CC2C3)CC1 (stereo unspecified)	none
Cc1sc2ncn(CC(=O)Nc3ccc(C(F)(F)F)cc3)c(=O)c2c1S(=O)(=O)N1CCN(C)CC1	none (no result: DRD3 antagonist, Giardia kill, B2AR arrestin)
Cc1ccc(C(=O)COC(=O)c2cc(Cl)ccc2O)cc1[N+](=O)[O-]	none
Cn1c(SCC(=O)N/N=C/C=C/c2ccccc2[N+](=O)[O-])nc2ccccc21	none
COc1ccc(S(=O)(=O)Nc2cccc(-c3ccc(N4CCCCCC4)nn3)c2)cc1	none (no result: DRD3 antagonist, Giardia kill, B2AR arrestin)
CCOc1ccc(-c2csc(NC(=O)CSCC(=O)O)n2)c2ccccc12	D3 ag 45
COc1cc2c(cc1OC)C(c1cc(Br)ccc1F)N(C(=O)CCl)CC2 (stereo unspecified)	DRD3 antagonist -86.7
Cc1cc(=O)[nH]c(N=N/C(=N/Nc2ccc(O)cc2)c2ccccc2)n1	DRD3 antagonist -101
Cn1c2ccccc2c2nnc(SCC(=O)Nc3cccc(C(=O)O)c3)nc21	none
O=S(=O)(c1ccc(Br)cc1)N1CCN(c2nc(-c3cccs3)nc3ccccc23)CC1	none (no result: DRD3 antagonist, D3 ag, B2AR arrestin)
